Screening data: PubChem, The Scripps Research Institute Molecular Screening Center
The list is not random: actives were taken first. Their share in the collection is about 4.1%.
DAX1 inh-1 – NR0B1 (DAX1) inhibition | P51843 | HEK293 Gal4-DAX1 luciferase reporter, luminescence | inhibition, % at 6.75 µM | actives 0.99% (n = 340,000) | AID 504766;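 active means inhibition above the mean over all tested compounds plus 3 SD, cut at about 4.2% in these data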;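 further: 0% = DAX1-transfected cells with DMSO and 100% = empty-vector control cells with DMSO; inhibition shows as a rise in luminescence from relieved DAX1 repression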
hgDAF-12 ag – activates the H. glycines DAF-12 receptor ligand-binding domain; HEK293 GAL4-hgDAF12 UAS-luciferase reporter, agonist luminescence; normalized to butyrate control; activation, % at 6.8 µM; actives 1.8% (n = 370,000); AID 687014;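 active means activation above a cutoff set at the mean of all screened compounds plus 3 SD, cut at about 10% in these data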;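 further: 0% = DMSO wells and 100% = sodium butyrate wells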
hcDAF-12 act – activates DAF-12 receptor from parasite H. contortus | activation, % at 6.8 µM | AID 652067 | HEK293 hcDAF-12 lit1-tk-luc reporter, luminescence; 0% DMSO, 100% Δ7-dafachronic acid | actives 1.4% (n = 370,000);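 active means activation above the mean of all tested compounds plus 3 SD, cut at about 5.5% in these data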;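 further: 100% = response to 3 µM Δ7-dafachronic acid high control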
ssDAF-12 act – activates DAF-12 receptor from parasite S. stercoralis | HEK293 ssDAF-12/GRIP1 lit1-tk-luc reporter, luminescence; % of 3 µM dafachronic acid response | activation, % at 6.8 µM | actives 1% (n = 370,000) | AID 652126;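 active means activation above the mean over all tested compounds plus 3 SD, cut at about 0.9% in these data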;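 further: 0% = DMSO-only wells and 100% = 3 µM delta7-dafachronic acid wells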
DAX1 inh-2 – blocks DAX1 repression of SF-1 activated StAR promoter. HEK293T StAR-luciferase reporter, SF-1/DAX-1 repression relief. inhibition, % at 6.8 µM. actives 1.1% (n = 370,000). AID 652010;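 active means inhibition above the mean over all tested compounds plus 3 SD, cut at about 3.6% in these data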;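 further: 0% = DAX-1 cells with DMSO and 100% = cells lacking DAX-1 with DMSO; higher inhibition means more luminescence from relief of DAX-1 repression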
DAX1 inh confirm – confirmation of human DAX1 (NR0B1) inhibitors | shares compounds with DAX1 inh-2 | HEK293T StAR-promoter luciferase reporter, SF-1/DAX-1 repression | inhibition, % at 6.8 µM | actives 87% (n = 2,400) | AID 652134;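 active means inhibition above the average of every tested compound plus 3 SD, cut at about 3.8% in these data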;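 further: 0% = DAX-1 cells with DMSO and 100% = no DAX-1 control cells with DMSO; active compounds raise luminescence by relieving repression of the StAR reporter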
SF1 mutant ctr – counter-screen for DAX1 inhibitors: nonselective inhibitors with SF-1 AF2 mutant. shares compounds with DAX1 inh-2. HEK293 StAR-luciferase, luminescence. inhibition, % at 6.8 µM. actives 78% (n = 2,400). AID 652136;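 active means inhibition above the mean of all tested compounds plus 3 SD, cut at about 3% in these data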;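 further: 0% = DAX-1 transfected cells with DMSO and 100% = cells without DAX-1 with DMSO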
LXRb hcDAF ctr – LXR-beta agonism as hcDAF-12 counter-screen. shares compounds with hcDAF-12 act. HEK293 Gal4-LXR tk-luc reporter, luminescence, 24 h; normalized: DMSO 0%, positive control 100%. activation, % at 6.8 µM. 3,400 tested, under 10 active;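 active means mean percent activation of the reporter above a cutoff set as the average over tested compounds plus their standard deviation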
Target sequence (P55055 whole entry, looked up, the tested form may be a part): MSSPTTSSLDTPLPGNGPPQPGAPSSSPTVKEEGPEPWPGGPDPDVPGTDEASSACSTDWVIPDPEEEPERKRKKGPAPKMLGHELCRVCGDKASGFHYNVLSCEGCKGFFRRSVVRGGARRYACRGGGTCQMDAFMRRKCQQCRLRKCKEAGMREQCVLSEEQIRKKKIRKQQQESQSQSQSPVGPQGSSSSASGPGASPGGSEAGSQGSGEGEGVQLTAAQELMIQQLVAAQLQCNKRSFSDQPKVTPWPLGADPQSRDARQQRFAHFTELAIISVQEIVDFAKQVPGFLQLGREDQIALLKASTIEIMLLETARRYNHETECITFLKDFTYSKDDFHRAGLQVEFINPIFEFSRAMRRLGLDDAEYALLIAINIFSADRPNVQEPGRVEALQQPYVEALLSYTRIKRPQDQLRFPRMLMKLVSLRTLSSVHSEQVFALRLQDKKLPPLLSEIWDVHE
hcDAF12 ag – confirmation of H. contortus DAF-12 agonists | shares compounds with hcDAF-12 act | HEK293 hcDAF-12 lit1-tk-luc reporter, luminescence; % of Δ7-dafachronic acid response | activation, % at 6.8 µM | actives 61% (n = 3,400) | AID 743032;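 active means mean activation across triplicate tests above the threshold derived from the earlier primary screen, cut at about 5.5% in these data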;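 further: 0% = DMSO only wells and 100% = 3 µM Δ7-dafachronic acid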
hgDAF12 conf – hgDAF-12 agonism, confirmation assay; shares compounds with hgDAF-12 ag; HEK293 GAL4-hgDAF12 luciferase reporter, agonist mode; percent of butyrate response; activation, % at 6.8 µM; actives 80% (n = 3,300);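 active means mean activation over triplicate wells above the hit cutoff derived from the earlier primary screen, cut at about 11% in these data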;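 further: 0% = DMSO low control and 100% = 2 mM sodium butyrate high control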
LXR ag 2 – LXR-beta agonism as DAF-12 counter-screen. shares compounds with hgDAF-12 ag. HEK293 Gal4-LXR luciferase reporter, 24 h. activation, % at 6.8 µM. 3,300 tested, under 10 active. AID 743051;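 active means mean activation of the triplicate above a set limit carried over from the primary screen, none filed active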
An asterisk follows results filed as active; x = no result given.

SMILES	DAX1 inh-1	hgDAF-12 ag	hcDAF-12 act	ssDAF-12 act	DAX1 inh-2	DAX1 inh confirm	SF1 mutant ctr	LXRb hcDAF ctr	hcDAF12 ag	hgDAF12 conf	LXR ag 2
c1coc(-c2cc3nc(NC4CCCCC4)ccn3n2)c1	x	22*	10*	1.2*	10*	15*	10*	2	12*	19*	1
COC(=O)[C@]12C[C@H](CC(=O)N3CCC(c4ccccc4)CC3)C(=O)N(Cc3ccco3)C1=C[C@H](COCc1ccccc1)O[C@@H]2C	x	-1	-4	-2	-1	x	x	x	x	x	x
Nc1ccc(C(=O)OCc2nc3ccccc3s2)cc1	0	3	0	-1	0	x	x	x	x	x	x
CC1=CCC(C(=O)O)C(C(=O)Nc2ccc(-c3nc4ccc(C)cc4s3)cc2)C1 (stereo not given)	0	13*	6.7*	1.9*	6.1*	2	1	0	3	5	0
CCOCC(=O)Nc1cc(C(=O)NCCc2ccccc2)ccc1Cl	2	14*	4	0	4.5*	9.0*	4.3*	x	x	13*	0
c1ccc2oc(-c3csc(N4CCOCC4)n3)cc2c1	1	18*	9.3*	0	7.7*	11*	3.2*	1	7.8*	15*	1
N/C(=N\OC(=O)c1ccccc1Cl)c1ccncc1	0	14*	6.2*	1	5.6*	6.8*	5.3*	x	x	13*	1
CCC[C@H]1[C@@H](OC(=O)NC(CC)CC)CC[C@@]23CCCN2C(=O)CCC[C@@H]13	x	0	1	-2	x	x	x	x	x	x	x
c1ccc2sc(N3CCCCC3)nc2c1	3	13*	2	0	7.8*	9.7*	6.5*	x	x	15*	1
O=[N+]([O-])c1ccc2nc(-c3ccncc3)[nH]c2c1	3	4	2	-1	0	x	x	x	x	x	x
CCOC(=O)c1sc2nc(NC(=O)C(C)(C)C)sc2c1C	1	14*	4	1	5.2*	4.1*	0	x	x	6	1
Cn1c(CNc2ccc(O)cc2)nc2ccccc21	1	-1	0	0	0	x	x	x	x	x	x
Cc1cccnc1NC(=O)Cn1nc(-c2ccccc2)oc1=S	1	19*	4	1.0*	4.9*	12*	7.5*	x	x	17*	1
CCOC(=O)[C@]12CCCC3=C1N(CCC3)C(=O)[C@@H](CC(=O)N1CCN(C(=O)C3CC3)CC1)C2	x	-1	0	-1	1	x	x	x	x	x	x
CCNC(=S)NNC(=O)c1cc(-c2ccc(OC)cc2)nc2ccccc12	-3	18*	5	1	5.5*	15*	8.8*	x	x	18*	1
CCn1c(C)cc(C(=O)CSc2nnnn2C2CCCC2)c1C	3	13*	3	0	9.6*	13*	7.4*	x	x	17*	1
COC(=O)c1cc(Nc2cc(C)c3c(O)cccc3n2)cc(C(=O)OC)c1	3	-1	-2	-2	-1	x	x	x	x	x	x
CCC(c1ccc(OC)cc1)c1cn(C)c2ccccc12 (stereo not given)	x	0	2	-1	0	x	x	x	x	x	x
